In PubChem BioAssay AID1490 (National Center for Advancing Translational Sciences (NCATS), 2009):
Several values for one entry are separate records, joined by “and”; a condition that tells them apart may be missing. Equal values may be shown once. The campaign covered roughly 310,000 compounds. About 11,000 (3.5%) were called active. About 4% were inconclusive and are not listed. Calls come from the whole dose curve; as a rule, active = well fitted inhibition curve with a large enough effect; inconclusive = small, poorly fitted or top-dose-only effect, or another doubt; inactive = no such curve, though single readings can be large or run the other way. The sample as a whole holds a higher share of actives than the screen did. Some compounds were tested as several samples or in several runs, with calls that do not always agree.

Biological target: 4'-phosphopantetheinyl transferase ffp (Bacillus subtilis) (UniProt Q9F4F7)
Experiment: qHTS Assay for Inhibitors of Bacillus subtilis Sfp phosphopantetheinyl transferase (PPTase);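 note: the enzyme is Sfp with the accession as filed and its product quenches rhodamine fluorescence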;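 for largest response in the series, negative = inhibition: 0% = enzyme reaction without inhibitor and -100% = no enzyme wells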
Settings: Biochemical Sfp PPTase activity
Source text: Assay Submitter: Michael Burkart, University of California, San Diego
Screening Center PI: Austin, C.P.
Screening Center: NIH Chemical Genomics Center [NCGC]
The covalent attachment of a phosphopantetheinyl (4'-PP) arm to a variety of synthases and other proteins is a key posttranslational protein modification. The 4'-PP is installed on the proteins post-translationally from coenzyme A (CoA) on a conserved serine residue by action of phosphopantetheinyl transferase (PPTase) enzymes. Phosphopantetheinylation is essential for synthase activity, and removal of the PPTase gene precludes natural product synthesis in microorganisms, or in the case of fatty acid biosynthesis, renders the organism unviable. PPTase enzymes belong to a distinct structural superfamily. Within bacteria, these enzymes are grouped into two classes based upon primary structure, the AcpS-Type and Sfp-Type PPTases.
Sfp-type PPTases, corresponding to an activator of surfactin production in Bacillus subtilis, are responsible for modifying type I polyketide and nonribosomal peptide synthases of prokaryotes. Sfp-type PPTases are responsible for the activation of a variety of pathogen-associated virulence factors. Among these compounds are toxins such as mycolactone from Mycobacterium ulcerans, siderophores such as vibriobactin from Vibrio cholerae or mycobactin from Mycobacterium tuberculosis, as well as the mycolic acids which form the waxy cell wall of Mycobacteria. The biosyntheses of these natural products are considered attractive targets for drug design.
In search of small molecule Sfp-PPTase inhibitors, a fluorescence quenching assay was developed for detection of Bacillus subtilis Sfp-PPTase enzymatic activity in a miniaturized high-throughput format. The consensus ybbr acceptor peptide […] was N-terminally labeled with Black Hole Quencher-2 (BHQ-2) and used in combination with rhodamine-labeled coenzyme A as a co-substrate.
Inhibition of Sfp-PPTase was detected by recording the fluorescence intensity change over a 30-minute reaction period at a 525 nm excitation and 598 nm emission. Reagents were supplied by Michael Burkart and Timothy Foley, University of California at San Diego.
This BioAssay deposition is for validation of the developed Sfp-PPtase assay.
Assay Buffer: 50 mM Hepes-Na pH 7.6, 10 mM MgCl2, 0.01% Nonidet P-40, and 0.01% BSA.
3 uL of Sfp-PPTase enzyme (final concentration 15 nM) and 1 uL of substrate mixture (final concentration for rhodamine-CoA and BHQ-2-YbbR 5 uM and 12.5 uM, respectively) dispensed in columns 1, 2, 5 - 48. Columns 1 and 2 used to generate neutral control (uninhibited reaction)
Three uL of reagents, consisting of buffer (in columns 3 and 4 as negative control) and Sfp-PPTase (in columns 1, 2, 5 - 48) were dispensed into 1,536-well Greiner black solid bottom plate. Compounds (23 nL) were transferred via Kalypsys pintool equipped with 1,536-pin array. The plate was incubated for 15 min at room temperature, followed by the addition of 1 uL substrate to start the reaction. The plate was then centrifuged at 1000 rpm for 15 seconds, and the fluorescence intensity recorded on a ViewLux High-throughput CCD imager (Perkin-Elmer) using standard BODIPY optics (525 nm excitation and 598 nm emission). The plate was then incubated for 30 minutes, and a second read on the ViewLux was performed. The fluorescence intensity difference over the 30-minute period was used to calculate the respective reaction rate for each well.
Potency is the fitted concentration of half-maximal effect.

Compound | Potency | largest response in the series, negative = inhibition
COc1ccc(CCn2c(O)c(C=NCCCn3ccnc3)c(=O)[nH]c2=O)cc1OC | – | 15.8% (inactive)
COc1ccccc1-c1[se]c2ccccc2c1I | – | -3.36% (inactive)
O=c1oc2ccccc2c(O)c1C(c1ccccc1O)c1c(O)c2ccccc2oc1=O | – | 9.81% (inactive)
CC(=O)OC1C2CCC3C1(CC(O)[C@@]1(O)[C@@H](CC(O)C1(C)C)[C@]3(C)O)C[C@@]2(C)O (stereo not given in full) | – | 6.04% (inactive)
COc1cccc(N2C(=O)NC(=O)/C(=C\c3ccc([N+](=O)[O-])s3)C2=O)c1 | 31.6 µM (active) | –
O=C1NC(=O)C(C/C=C/c2ccccc2)C(=O)N1 | 70.8 µM (active) | –
Cc1ccc(C2CN(C)CC2C(=O)c2ccc(F)cc2)cc1 (stereo not given) | – | 15% (inactive)
N[C@H](C(=O)O)c1cc(=O)[nH]o1 | – | 2.79% (inactive)
Cc1ccc(-c2nn(CCC#N)cc2C(=O)O)cc1C | – | 25.7% (inactive)
CC(C)(C)c1ccc(OC(=O)N2CCCCC2)cc1 | – | -1.08% (inactive)
CN1CCN(C(=S)SCC(=O)Nc2ccc(Cl)cc2C(=O)c2ccccc2)CC1 | – | -8.26% (inactive)
O=C(OCC1O[C@@H](OC(=O)c2cc(O)c(O)c(O)c2)[C@@H](OC(=O)c2cc(O)c(O)c(O)c2)[C@@H](OC(=O)c2cc(O)c(O)c(O)c2)[C@@H]1OC(=O)c1cc(O)c(O)c(O)c1)c1cc(O)c(O)c(O)c1 (stereo not given in full) | 25.1 µM (active) | –
C/C=C1\C2C=C(C)CC1(N)c1ccc(=O)[nH]c1C2 (stereo not given) | – | 24.3% (inactive)
CC(C)(C)c1ccc(CN2C(=O)CN=C(c3ccccc3)c3ccccc32)cc1 | – | -3.66% (inactive)
CC1=CC(=O)C2=C(C)C[C@H](O)[C@H]3[C@H](C)C(=O)O[C@@H]3C12 (stereo not given in full) | – | 33% (inactive)
Cc1ccnc(-n2c(C)cc(/C=C3\C(=O)NC(=S)N(C)C3=O)c2C)c1 | 25.1 µM (active) | –
N#Cc1c(Cl)c(Cl)c(Cl)c(C#N)c1Cl | – | -8.59% (inactive)
CCCCCCN=C(CC)c1c(O)n(CCCC)c(=O)[nH]c1=O | – | -9.2% (inactive)
O=[N+]([O-])c1ccc(C2C3C(c4ccccc4)=NC4(CCCCC4)N32)cc1 (stereo not given) | – | -4.07% (inactive)
NC[C@H](O)c1ccc(O)cc1 | – | 5.47% (inactive)
C[C@]12O[C@H](C[C@@]1(O)C(=O)O)n1c3ccccc3c3c4c(c5c6ccccc6n2c5c31)CNC4=O | – | -2.27% (inactive)

Compound | Potency | largest response in the series, negative = inhibition
COc1cc(C(=S)N2CCOCC2)ccc1O | – | 14.2% (inactive)
COc1ccccc1N=Nc1c(O)[nH]c(=S)[nH]c1=O | – | -20.4% (inactive)
CN1CCCC(=C(c2cccs2)c2cccs2)C1 | – | 3.76% (inactive)
N[C@H](Cc1o[nH]c(=O)c1Cl)C(=O)O | 79.4 µM (active) | –
O=C(N/N=C/c1c(O)n(C2CC2)c(=S)[nH]c1=O)c1ccccc1Cl | – | 9.37% (inactive)
CN[C@@H]1C[C@H]2O[C@@](C)([C@@H]1OC)n1c3ccccc3c3c4c(c5c6ccccc6n2c5c31)C(=O)NC4 | – | 0.89% (inactive) and -25.9% (inactive)
CCN1CC2C3CCC(C)(O3)C2C1 (stereo not given) | – | 13.8% (inactive)
O=Cc1cn(Cc2ccc(F)cc2Cl)c2ccccc12 | – | 0.0934% (inactive)
CC(=NC1CCN(Cc2ccccc2)CC1)c1c(O)n(C)c(=O)n(C)c1=O | – | 8.13% (inactive)
CCCCCCCCCCCCCC(=O)O[C@@H]1[C@@H](C)[C@@]2(O)[C@@H](C=C(CO)C[C@]3(O)C(=O)C(C)=C[C@@H]23)[C@@H]2C(C)(C)[C@]12OC(C)=O | – | 9.82% (inactive)
N#CC(C#N)=Cc1cc(O)c(O)c([N+](=O)[O-])c1 | – | -27.4% (inactive) and 8.16% (inactive)
CC(c1ccccc1)(c1ccccc1)c1ccncc1 | – | 5% (inactive)
COC(=O)N1C(c2ccccc2)C1c1ccccc1 (stereo not given) | – | 17.3% (inactive)
O=C(NC(c1ccc(Cl)cc1)P(=O)(Oc1ccccc1)Oc1ccccc1)OCc1ccccc1 (stereo not given) | – | 19.5% (inactive)
O=c1[nH]c(=O)n(-c2ccccc2)c(O)c1C=NC12CN3CN(CN(C3)C1)C2 | – | -28% (inactive)
C/C(=C\C=C/[C@@H](C)C(=O)O)[C@H]1CN[C@H](C(=O)O)[C@@H]1CC(=O)O | 63.1 µM (active) | –
O=C1NC(=O)N(c2ccccc2)C(=O)/C1=C/c1ccc([N+](=O)[O-])s1 | 35.5 µM (active) | –
CC[N+]1(CCOC(=O)C(O)(c2ccccc2)c2ccccc2)CCCCC1 | – | 12% (inactive)
COP(=O)(NS(=O)(=O)c1ccccc1)OC | – | 17.4% (inactive)
CC(=C1C(=O)c2ccccc2C1=O)N1CCN(CCN=Cc2c(O)n(C)c(=O)n(C)c2=O)CC1 | – | 10.2% (inactive)
CCCCC/C=C\C/C=C\C/C=C\C/C=C\CCCCCC(=O)NCCO | 25.1 µM (active) | -11.4% (inactive) and -19.7% (inactive) and 32% (inactive)

Compound | Potency | largest response in the series, negative = inhibition
CCOC(=O)C1(CCc2ccccc2)CCN(Cc2ccco2)CC1 | – | -10.9% (inactive)
CCOC(=O)C(O)(c1ccc(NC(=O)c2ccco2)c(OC)c1)C(F)(F)F (stereo not given) | – | 3.62% (inactive)
CC(=O)c1c(O)c(C)c(O)c(Cc2c(O)c3c(c(C(=O)/C=C\c4ccccc4)c2O)OC(C)(C)C=C3)c1O | – | -29.6% (inactive)
O=C1CCc2cccc3c2N1CC3 | – | -2.12% (inactive)
CCN1C[C@]2(COC)C(O)C[C@H](OC)[C@@]34C5C[C@]6(O)C(OC)C(O)[C@](OC(C)=O)(C5C6OC(=O)c5ccccc5)C(C(OC)C23)C14 (stereo not given in full) | – | 5.25% (inactive)
Cc1ccc(N(C)C(=O)Oc2cccc3ccc(C)nc23)cc1 | – | 4.73% (inactive)
Cc1ccc(-n2c(O)c(C=NCC3CCCO3)c(=O)[nH]c2=O)c(C)c1 (stereo not given) | – | -4.95% (inactive)
COc1cccc(-c2nc3ccc(N4CCN(C)CC4)cc3[nH]2)c1 | – | -7.35% (inactive)
COC([CH2][Hg])CNC(=O)c1ccccc1OCC(=O)O (stereo not given) | 0.398 µM (active) | –
c1ccc(CCCCN2CCC(c3ccccc3)CC2)cc1 | – | -6.46% (inactive) and 2.8% (inactive)
CCc1nnc(NS(=O)(=O)c2ccc(N=Cc3c(O)n(-c4ccccc4)c(=O)[nH]c3=O)cc2)s1 | – | -8.17% (inactive)
O=C1N=c2ccccc2=C/C1=C\c1c(O)[nH]c(=S)[nH]c1=O | 25.1 µM (active) | –
CCCCC/C=C\C/C=C\C/C=C\C=C\[C@H](CCCC(=O)O)OO | – | 1.29% (inactive) and 7.78% (inactive)
CC(=O)c1c(O)c(C)c(O)c(Cc2c(O)c3c(c(C(=O)/C=C/c4ccccc4)c2O)OC(C)(C)C=C3)c1O | – | -11.4% (inactive) and -12.1% (inactive) and -5.71% (inactive)
CN(C)C(=O)NC(O)C(Cl)(Cl)Cl (stereo not given) | – | 0.838% (inactive)
CNC(=O)Nc1ccc(C(O)(C(=O)OC)C(F)(F)F)cc1 (stereo not given) | – | 6.69% (inactive)
C=CCN1CCC23c4c5ccc(O)c4O[C@H]2C(=O)CC[C@@]3(O)C1C5 (stereo not given in full) | – | 7.15% (inactive)
COc1ccccc1N1CCN(C(CNC(=O)Oc2ccccc2)c2cccnc2)CC1 (stereo not given) | – | 2.8% (inactive)
CC(Cc1cccs1)NCc1ccc(Cl)cc1 (stereo not given) | – | 26% (inactive)
CCCN(C/C=C/I)C1CCc2ccc(O)cc2C1 (stereo not given) | – | -26.2% (inactive)
CC(C)(Cc1c[nH]c2ccc(Cl)cc12)NCCOc1ccccc1OCC1CC1 | 35.5 µM (active) | -25.3% (inactive)

Compound | Potency | largest response in the series, negative = inhibition
CC(C)(c1ccc(OC[C@@H]2CO2)cc1)c1ccc(OC[C@H]2CO2)cc1 | – | -26.3% (inactive)
O=c1c2ccccc2nc(-c2ccco2)n1-c1ccc(Br)cn1 | – | -3.04% (inactive)
CCC(C)C(=O)O[C@@H]1C[C@@]2(C)C(c3ccoc3)OC(=O)CC23OC2(C)O[C@@]14[C@@]1(C)C(CC(=O)OC)C5(C)CC1(O)C(O)(C5OC(=O)C1(C)OC1C)C(OC(C)=O)[C@@]34O2 (stereo not given in full) | – | 3.31% (inactive)
CC(C(=O)Nc1ccc(Cl)cc1Cl)N1CC=C(c2ccccc2)CC1 (stereo not given) | 56.2 µM (active) | –
CCCCC/C=C\C/C=C\C/C=C\CCCCCCC(=O)NCCO | – | -6.26% (inactive) and -18.5% (inactive) and 24.4% (inactive)
CN(C)C[C@H]1CCCC[C@]1(O)c1cccc(O)c1 | – | 5.94% (inactive)
BrC1C(Br)C(Br)C(Br)C(Br)C1Br (stereo not given) | 79.4 µM (active) | –
COc1ccc(CNCCc2ccc3c(c2)OCO3)c(OC)c1OC | – | -17.5% (inactive)
CC[C@]1(O)C(=O)OCc2c1cc1n(c2=O)Cc2cc3ccccc3nc2-1 | – | 6.01% (inactive)
N#Cc1cc(Br)c(O)c(Br)c1 | – | 9.61% (inactive)
CN(C)[C@@H]1C(=O)C(C(N)=O)=C(O)[C@@]2(O)C(=O)C3=C(O)c4c(O)cccc4[C@@](C)(O)C3CC12 (stereo not given in full) | – | -6.86% (inactive)
CN1CCC(N(C)Cc2cccnc2)CC1 | 89.1 µM (active) | –
COc1cc(-n2c(=S)[nH]c3ccc(C)cc3c2=O)c(Cl)cc1Cl | – | 4.46% (inactive)
Cc1ccc(S(=O)(=O)N(C)c2ccc(C(=O)NCC3(N(C)C)CCCCC3)cc2)cc1 | – | 13.3% (inactive)
C[C@H]1CC[C@@]2(NC1)O[C@@H]1C[C@H]3[C@@H]4CC=C5C[C@@H](O)CC[C@]5(C)[C@@H]4CC[C@]3(C)[C@@H]1[C@@H]2C | – | 7.1% (inactive)
CC(=O)[O][Sn]([c]1ccccc1)([c]1ccccc1)[c]1ccccc1 | 1.41 µM (active) | –
c1ccc2c(c1)[I+]c1ccccc1-2 | – | -15.8% (inactive) and 9.27% (inactive)
C[C@@H]1C[C@H]2CC[C@H](O2)[C@H](C)C(=O)O[C@@H](C)C[C@@H]2CC[C@@H](O2)[C@@H](C)C(=O)O[C@H](C)C[C@H]2CC[C@H](O2)[C@H](C)C(=O)O[C@@H](C)C[C@@H]2CC[C@@H](O2)[C@@H](C)C(=O)O1 | – | 6.1% (inactive)
COc1ccc(CN2C(=O)NC(=O)/C(=C\c3ccc(OC)c(OC)c3OC)C2=O)cc1 | 56.2 µM (active) | –
CO[C@@H]1C[C@@H](C[C@H]2CC[C@H](C)[C@@H]([C@@H](C)C(=O)O)O2)O[C@]2(O[C@](C)([C@H]3CC[C@@](C)(C4OC([C@H]5O[C@@](O)(CO)[C@H](C)C[C@@H]5C)C[C@@H]4C)O3)C[C@H]2C)[C@@H]1C (stereo not given in full) | – | 23.4% (inactive)
